Experiments:
Test in all cases: PBM binding z-score (relative to random genomic background probes); higher = stronger binding; sequences stand for … in GC…GCGATTGACAGCGTAGAATGAAGG
[1] = tested on: FXR:RXRa (NR concentration 270 nM, RXRa partner concentration 90 nM)
Outline: (§1)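 Each nuclear receptor dimer, without ligand, was incubated for 1 h on custom Agilent 4×180K protein-binding microarrays. Binding was detected with antibodies against each partner (one per run), and scanned fluorescence was regression-normalized. The binding z-scores are referenced to random human genomic background probes.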

[2] = tested on: LXRa:RXRa (NR concentration 270 nM, RXRa partner concentration 90 nM)
Outline: as §1

[3] = tested on: LXRa homodimer (NR concentration 270 nM)
Outline: as §1

[4] = tested on: LXRb:RXRa (NR concentration 270 nM, RXRa partner concentration 90 nM)
Outline: as §1

[5] = tested on: LXRb homodimer (NR concentration 270 nM)
Outline: as §1

[6] = tested on: PPARa:RXRa (NR concentration 270 nM, RXRa partner concentration 90 nM)
Outline: as §1

[7] = tested on: PPARg:RXRa (NR concentration 180 nM, RXRa partner concentration 90 nM)
Outline: as §1

[8] = tested on: PPARg:RXRa 270nM:90nM, anti-RXR (NR concentration 270 nM, RXRa partner concentration 90 nM)
Outline: as §1

[9] = tested on: PPARg:RXRa 30nM:10nM, anti-RXR (NR concentration 30 nM, RXRa partner concentration 10 nM)
Outline: as §1

[10] = tested on: PPARg:RXRa 90nM:30nM, anti-RXR (NR concentration 90 nM, RXRa partner concentration 30 nM)
Outline: as §1

[11] = tested on: PPARg:RXRa DBDmut IVT, anti-RXR (DBD mutation: RXRa K156A/R161A, NR concentration 270 nM, RXRa partner concentration 90 nM)
Outline: as §1

[12] = tested on: PPARg:RXRa IVT, anti-PPARg (NR concentration 270 nM, RXRa partner concentration 90 nM)
Outline: as §1

[13] = tested on: PPARg DBDmut:RXRa IVT, anti-PPARg (DBD mutation: PPARg1 K132A/R137A, NR concentration 270 nM, RXRa partner concentration 90 nM)
Outline: as §1

[14] = tested on: PPARg DBDmut IVT, anti-PPARg (DBD mutation: PPARg1 K132A/R137A, NR concentration 270 nM)
Outline: as §1

[15] = tested on: PPARg homodimer (NR concentration 180 nM)
Outline: as §1

[16] = tested on: PXR:RXRa (NR concentration 270 nM, RXRa partner concentration 90 nM)
Outline: as §1

[17] = tested on: PXR homodimer (NR concentration 270 nM)
Outline: as §1

[18] = tested on: RARa:RXR (NR concentration 270 nM, RXRa partner concentration 90 nM)
Outline: as §1

[19] = tested on: RARa homodimer (NR concentration 270 nM)
Outline: as §1

[20] = tested on: RARb:RXRa (NR concentration 270 nM, RXRa partner concentration 90 nM)
Outline: as §1

Sequence | PBM binding z-score [1] | PBM binding z-score [2] | PBM binding z-score [3] | PBM binding z-score [4] | PBM binding z-score [5] | PBM binding z-score [6] | PBM binding z-score [7] | PBM binding z-score [8] | PBM binding z-score [9] | PBM binding z-score [10] | PBM binding z-score [11] | PBM binding z-score [12] | PBM binding z-score [13] | PBM binding z-score [14] | PBM binding z-score [15] | PBM binding z-score [16] | PBM binding z-score [17] | PBM binding z-score [18] | PBM binding z-score [19] | PBM binding z-score [20]
CTTACTGGGCCAAAAAGGTCATTGATGCCGATAA | 4.42 | 4.75 | 3.31 | 4.26 | 0.76 | 5.17 | 5.05 | 5.24 | 2.89 | 4.69 | 6.06 | 5.95 | 2.51 | 1.61 | 4.12 | 5.01 | 4.11 | 5.16 | 1.79 | 4.03
CCTTACGGGTCACTGACAGGTTTTAGCATTTGGA | 5.38 | 3.52 | -0.116 | 3.31 | 0.045 | 5.09 | 4.18 | 4.36 | 1.27 | 3.04 | 3.46 | 3.56 | 0.228 | 0.218 | 2.26 | 2.98 | -0.502 | 4.09 | 1.06 | 3.88
ACAGACAGGTGAGTGAAGGTACCTCAGCTGGACG | -0.587 | -0.527 | -0.687 | -0.78 | -0.777 | -0.49 | 0.476 | -0.227 | -0.761 | -0.682 | 0.368 | 0.143 | -0.279 | -0.459 | -0.919 | -0.854 | -0.592 | -0.657 | -1.02 | 0.213
CCGACTGGGGCAGAAAGGTTATCATACCATCCGG | 0.492 | 0.483 | 0.0667 | 0.849 | -0.748 | 2.05 | 1.7 | 2.27 | 0.694 | 2.13 | 1.78 | 1.73 | -1.01 | -1.06 | 0.664 | 0.873 | 0.149 | 1.85 | -0.196 | 1.68
GCTGCTAGGTCAGGTTGGTTAGCTAACGGGTACG | 1.06 | 0.689 | -0.475 | 0.322 | -0.199 | 1.24 | 0.149 | 0.709 | -0.629 | 0.079 | 3.18 | 1.92 | -0.902 | -0.404 | 0.608 | 0.32 | -0.467 | 0.712 | -0.719 | 3.07
TCATATAGGTAAACAGGTGAAAGTACGTAAGTTA | 1.36 | 1.03 | 0.233 | 1.26 | 0.199 | 2.74 | 4.09 | 4.04 | 4.33 | 4.17 | 4.97 | 4.72 | 2.79 | 1.19 | 1.65 | 0.938 | 0.715 | 1.22 | 1.42 | 0.779
CTACCAGGGTGAACAAGGTCGTTGATTACTATTC | 0.789 | 1.46 | 0.0612 | 1.76 | -0.454 | 2.41 | 0.951 | 1.28 | 0.0757 | 0.507 | 1.3 | 1.86 | 0.284 | -0.282 | 1.61 | 3.12 | 0.95 | 2.67 | -0.135 | 1.42
ATATGTAGGTTACATCCGGGTCATTCCGGCTATG | 1.93 | 4.16 | 1.81 | 2.68 | 0.955 | 4.37 | 5.96 | 5.25 | 2.7 | 4.37 | 7.45 | 7.39 | 4.71 | 3.42 | 2.43 | 3.36 | 1.56 | 3.56 | 0.832 | 2.14
TCATATAGGTAAACAGGCGAAAGTCCGTAAGTTA | 0.58 | 0.715 | 0.0889 | 0.816 | -0.0877 | 1.56 | 1.45 | 2.91 | 3.94 | 3.3 | 4.24 | 2.83 | 0.751 | 0.916 | 1.19 | 0.767 | 0.508 | 1.04 | 0.681 | 0.356
AGATGTAGGTTAGCTGGGGTCATTCAGACTAGGC | 4.46 | 5.57 | 2.58 | 4.53 | 1.17 | 4.85 | 5.03 | 4.61 | 2.17 | 3.72 | 5.87 | 5.76 | 1.86 | 0.481 | 2.31 | 6.19 | 3.97 | 5.41 | 0.958 | 3
TCAGACAGGTCAAGGTAACTCAGGTACGCAGTCG | 4.86 | 4.63 | 0.984 | 3.22 | 0.435 | 4.62 | 3.57 | 4.27 | 3.93 | 4.13 | 2.85 | 2.73 | 0.0851 | 0.283 | 1.88 | 2.46 | 0.321 | 3.37 | 0.676 | 4.31
ACAGACAGGTGATGAAGGTAACCCAGGCTATCAT | -0.0743 | -0.103 | -0.116 | -0.241 | -0.475 | 0.302 | 0.814 | 0.0501 | 0.126 | -0.204 | -0.12 | 0.789 | 0.463 | 0.0514 | 0.225 | -0.103 | -0.0491 | 0.412 | -0.333 | 0.413
TCTGCTAGGTCAGTTGGTCAACTAACGAGCTGCC | 0.974 | 0.627 | -0.58 | 0.38 | 0.371 | 1.63 | 1.12 | 2.14 | 1.02 | 1.81 | 2.83 | 3.32 | 0.661 | 0.786 | -0.104 | 0.269 | -0.861 | 0.622 | -0.954 | 3.27

Source: the supplement of paper PMC6555819
